# Experimental data published in PubChem BioAssay AID1918 (Vanderbilt High Throughput Screening Facility, 2009).
# Among all 130,000 compounds or so, about 2,500 (1.9%) were called active. What follows is part of a selection rich in actives, with near analogues and random picks from the rest. A number with no mark means an inactive call.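 Rule for the calls: active = signal ratio slope over the read window, or its plate-corrected B-score, at least 3 SD from the plate mean, either direction; inactive = the rest.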
# Target: ATP-sensitive inward rectifier potassium channel 1 (Homo sapiens) (UniProt P48048)
# Sequence (P48048 whole entry, looked up): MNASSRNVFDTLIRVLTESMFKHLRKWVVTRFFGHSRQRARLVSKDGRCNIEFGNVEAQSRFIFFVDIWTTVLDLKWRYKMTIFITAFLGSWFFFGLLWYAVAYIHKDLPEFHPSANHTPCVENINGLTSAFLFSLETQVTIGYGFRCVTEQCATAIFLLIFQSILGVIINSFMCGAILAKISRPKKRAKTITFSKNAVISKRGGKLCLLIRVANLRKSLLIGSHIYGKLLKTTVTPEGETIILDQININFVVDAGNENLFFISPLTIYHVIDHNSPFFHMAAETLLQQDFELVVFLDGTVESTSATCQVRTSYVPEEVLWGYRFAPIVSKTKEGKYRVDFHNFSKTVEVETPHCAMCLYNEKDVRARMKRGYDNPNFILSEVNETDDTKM
# Assay: Kir1.1 channel activity modulation, library screen – cell-based, thallium flux, MLSMR library, primary screen (AID 1918);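 note: B-score of the F/F0 ratio slope over 7 to 12 s after thallium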
# Details: Tet-inducible ROMK, thallium flux fluorescence; at 10 µM; actives lie on both sides
row,Compound,B-score
1,Cc1ccc(-c2csc(NNC(=O)c3ccccc3)n2)cc1,-0.0341
2,Cc1cccn2c(=O)c3cc(C#N)c(=O)n(CCCN4CCOCC4)c3nc12,0.896
3,CC(C)(C)NC(=O)NC(=O)COC(=O)Cc1c(F)cccc1Cl,-0.0671
4,COc1cccc(-n2c(=S)sc3c(=O)n(-c4ccccc4OC)c(SCC4OCCO4)nc32)c1,0.408
5,CCNC(=O)COC(=O)/C=C/c1c(C)nn(Cc2cccc(OC)c2)c1Cl,-0.509
6,Cc1[nH]n(-c2ccc(Cl)cc2)c(=O)c1/C=N/n1c(C)nc2ccccc2c1=O,-0.843
7,COc1ccc(NC(=O)c2ccccc2CC[N+](=O)[O-])cc1,0.216
8,c1ccc(C2c3[nH]c4ccccc4c3CCN2Cc2cccn2-c2cccnc2)nc1 (stereo not given),-0.00648
9,CCN(CC)C(=O)CN(c1cccc([N+](=O)[O-])c1)S(=O)(=O)c1ccccc1,0.165
10,C=CCc1ccc(OCC(O)CN2CCN(Cc3ccccc3)CC2)c(OC)c1 (stereo not given),-1.83
11,Cc1ccc(S(=O)(=O)N2CCC(N3CCCCCC3)CC2)cc1,0.651
12,CNc1nccc(-c2ccc(Cl)cc2)c1C#N,-3.41 (active)
13,CCc1ccc(C(=O)OCC(=O)Nc2cccc(S(=O)(=O)NC3=NCCCCC3)c2)cc1,-1.41
14,O=S(=O)(NCc1ccco1)c1cnc(Cl)c(Cl)c1,0.266
15,Cc1ccnc(SCC(N)=O)n1,0.191
16,COc1ccc(C(=O)N2CC3(C)CC2CC(C)(C)C3)cc1OC (stereo not given),0.464
17,CCCC(c1nnnn1C(C)(C)C)N1CCN(Cc2ccccc2)CC1 (stereo not given),-13.3 (active)
18,Fc1ccccc1Cn1cnc(NC(=S)NCCc2ccccc2)n1,0.722
19,COc1cc2sc(C)nc2cc1C,1.46
20,COc1ccc(N=Cc2c(O)[nH]c3ccccc23)cc1OC,2.81 (active)
21,CS(=O)(=O)c1ccc(Cl)c(NC(=O)Nc2ccccc2)c1,-8.31 (active)
22,O=C1/C(=C\c2ccccc2Cl)SC(=S)N1CCC(=O)N1CCCc2ccccc21,-0.502
23,Cc1cccc2cc(CN(C(=O)c3cccs3)c3ccccc3)c(=O)[nH]c12,0.321
24,Cc1cccc(NC(=S)Nc2ccc(Cl)c(Cl)c2)c1,0.116
25,COc1cccc(CN2CCNC(=O)C2CC(=O)N(C)CCc2ccccn2)c1 (stereo not given),0.0523
